Test results reported in PubChem BioAssay AID738 (SRMLSC, 2007).
Hit rate of the full screen: of about 98,000 compounds, about 4,900 (5%) were called active. Cut-off read from the data, not from the text of the source: active = inhibition above about 30%; inactive = the rest. For the sample, actives were picked, then their nearest neighbours and some compounds at random.

Test: growth inhibition of yeast control strain, primary screen, counter-screen for post-Golgi transport modulator project (AID 738)
Conditions: efflux-deficient yeast background strain, growth absorbance A615, 16 h; at 10 µM; stronger effect = higher value

| Compound | inhibition |
| --- | --- |
| CCN(CC)c1ccc(/C=N/Nc2nc(C)cc(=O)[nH]2)cc1 | -2.13% (inactive) |
| CCOC(=O)C1Sc2[nH]c(=O)sc2C(c2ccc(Cl)cc2)C1C(=O)OCC (configuration not stated) | 12% (inactive) |
| O=C(Nc1ccccc1C(F)(F)F)c1cc(-c2ccc(O)cc2)on1 | 2.42% (inactive) |
| O=C(Cn1nnc(-c2ccccc2)n1)NCc1ccc2c(c1)OCO2 | 2.85% (inactive) |
| N/C(Cc1ccc([N+](=O)[O-])cc1)=N\OC(=O)COc1ccc2ccccc2c1 | 18.8% (inactive) |
| O=C(Nc1sc2c(c1-c1nc3ccccc3[nH]1)CCCC2)C1CC1 | 3.43% (inactive) |
| Cc1nc(-c2ccccc2)sc1-c1nc(-c2ccccc2)ncc1S(=O)(=O)c1ccccc1 | 12% (inactive) |
| Cc1nn(CCOc2ccccc2)c(=O)n1-c1ccccc1F | 14% (inactive) |
| COc1ccc(NC(=O)/C(Cl)=C(/Cl)S(=O)Cc2ccc(C)cc2)cn1 (configuration not stated) | 102% (active) |
| CSCc1cc(N2CCOCC2)nc(SCc2ccc(Cl)cc2Cl)n1 | 7.94% (inactive) |
| CCOc1ccccc1NC(=O)Nc1cc(OC)ccc1OC | 14.3% (inactive) |
| CCOc1c(Cl)cc(/C=N/O)cc1OC | -0.28% (inactive) |
| CCOc1cccc(SCc2noc(C(=O)NC(C)C)c2C(=O)O)c1 | -0.31% (inactive) |
| Cc1nn(C)c(Oc2ccc(Cl)cc2)c1C=O | 2.69% (inactive) |
| COC(=O)c1c(CCl)noc1C(=O)NC(C)C | -6.4% (inactive) |
| CC1=CC(C)(C)N(C(=O)CSc2nnc(-c3ccccc3)o2)c2ccc(C)cc21 | 72.6% (active) |
| O=C(NCCc1ccccn1)c1ccc(COc2ccccc2)o1 | -1.77% (inactive) |
| CCOC(=O)Nc1ccc(S(=O)(=O)N(C)C(C)C)cc1 | 4.8% (inactive) |
| O=S(=O)(c1ccc(F)cc1)n1ccc(-c2cnc(-c3ccccc3)s2)n1 | 6.8% (inactive) |
| O=C(CCn1c(=O)[nH]c2ccccc2c1=O)NCCCN1CCN(c2cccc(Cl)c2)CC1 | 1.72% (inactive) |
| Cc1cccc2cc(CN(Cc3cccs3)C(c3nnnn3C3CCCC3)C(C)C)c(=O)[nH]c12 (configuration not stated) | 23% (inactive) |
| N/C(=N\OC(=O)Nc1ccc(Cl)c(Cl)c1)c1ncc(C(F)(F)F)cc1Cl | 13.3% (inactive) |
| c1ccc(CSc2nnc(-c3ccco3)c(-c3ccco3)n2)cc1 | 21.3% (inactive) |

| Compound | inhibition |
| --- | --- |
| O=C(Nc1ccc2c(c1)CCC2)c1cccc(S(=O)(=O)N2CCN(c3ccc(F)cc3)CC2)c1 | 17.8% (inactive) |
| COc1cc(OC)c(C(=O)NC2CCCCCC2)cc1OC | 46.5% (active) |
| Cc1ccccc1NC(=O)c1ccccc1NS(=O)(=O)c1cccc2cccnc12 | 8.21% (inactive) |
| O=C1C=C(c2ccc(Cl)cc2)C(=O)N1Nc1ccccc1 | 99.5% (active) |
| Cc1cccc(CSc2nnc(NC(=O)CSc3nnc(C)s3)s2)c1 | 22.5% (inactive) |
| CCNC(=S)NNC(=O)Cc1ccccc1 | 8.07% (inactive) |
| CN1CCN(c2nc3c(c(=O)[nH]c(=O)n3C)n2Cc2cccc3ccccc23)CC1 | 9.64% (inactive) |
| COc1ccc(OCC(=O)NNC(=O)c2ccc(-c3ccccc3)cc2)cc1 | -1.92% (inactive) |
| COc1ccc(-c2nc(CS(=O)CC(=O)N3CCc4ccccc4C3)c(C)o2)cc1 (configuration not stated) | 4.85% (inactive) |
| O=S(=O)(N1CCOCC1)N1CCN(c2ccccc2F)CC1 | -1.25% (inactive) |
| N=c1ccn(CC(=O)NC(N)=O)c2ccccc12 | 12.8% (inactive) |
| CCC(=O)NC(NCC1CCCO1)C(Cl)(Cl)Cl (configuration not stated) | -2.21% (inactive) |
| O=C(CSc1nnc(-c2cccs2)n1-c1ccccc1)NCc1ccco1 | 6.51% (inactive) |
| S=C(NCc1ccc(Cl)cc1)NC12CC3CC(CC(C3)C1)C2 | 69.2% (active) |
| CSc1nc2ccc(S(=O)(=O)N3CCc4ccccc43)cc2s1 | 52% (active) |
| CCOC(=O)c1sc2nc(SC)nc(-c3ccccc3)c2c1N | -7.15% (inactive) |
| O=C(NC1=NCCS1)[C@H](Cc1ccccc1)N1C(=O)c2ccccc2C1=O | -1.98% (inactive) |
| O=C(Cn1cc2c(n1)CCCCC2)NCCN1CCOCC1 | -2.81% (inactive) |
| CCC(=O)OCc1c(C(F)(F)F)nn(C)c1Oc1cccc(C(F)(F)F)c1 | -7.2% (inactive) |
| CC(C)Cn1c(CN(Cc2ccccc2)Cc2ccccc2)nc2c1c(=O)n(C)c(=O)n2C | 33.1% (active) |
| CCc1ccccc1N(CC(=O)N1CCN(c2ccccc2F)CC1)S(C)(=O)=O | 3.45% (inactive) |
| O=C(CNC(=O)c1ccc(Cl)cc1Cl)NCC(=O)Nc1ccccc1N1CCOCC1 | 1.21% (inactive) |
| CN(Cc1ccccc1)C(=O)CCNC(=O)Cn1cnc2ccccc2c1=O | 32.8% (active) |

| Compound | inhibition |
| --- | --- |
| CC(Oc1ccc(Cl)cc1Cl)C(=O)/C=C/N(C)C (configuration not stated) | 27.4% (inactive) |
| CCOc1ccc(C(=O)Nc2cc(OC)ccc2OC)cc1 | -3.51% (inactive) |
| COc1ccc(OC)c(NC(=O)CN2CCN(C(=O)c3ccco3)CC2)c1 | 12.4% (inactive) |
| C=CCNC(=S)NNc1ncnc2sc3c(c12)CC(C)(C)OC3 | 0% (inactive) |
| O=S(=O)(Nc1ccccn1)c1ccc(Oc2ccccc2)cc1 | 5.52% (inactive) |
| Cc1sc(NC(=O)C2C3CCC(O3)C2C(=O)O)c(C(=O)OC(C)C)c1-c1ccc(Cl)cc1 (configuration not stated) | 16.9% (inactive) |
| O=Cc1c(N2CCN(c3cccc(Cl)c3)CC2)nc2ccccn2c1=O | 20% (inactive) |
| Cc1noc(C)c1C(=O)N(CC(=O)NC1CCCC1)Cc1ccccc1F | 2.95% (inactive) |
| Cn1c(NN)nc2sc3c(c2c1=O)CCC3 | 7.4% (inactive) |
| CCCc1nc2ccccc2c(C(=O)OCc2nnc(-c3cc(OC)c(OC)c(OC)c3)o2)c1CC | 3.36% (inactive) |
| COc1cc(SC)ccc1C(=O)NCCOc1ccccc1Cl | 28.9% (inactive) |
| CCOC(=O)c1sc(C)c2c1NC(C)(c1cccc3ccccc13)NC2=O (configuration not stated) | 30.4% (active) |
| N#CC1=C(N)N(c2ccc(F)cc2)C(=O)C1 | 1.63% (inactive) |
| C=CCOC(=O)C1=C(C)NC(C)=C(C(=O)OCC=C)C1c1cccs1 | 39.5% (active) |
| CCCCC(CCC(=O)Nc1ccc(C(=O)OCC)cc1)C(=O)O (configuration not stated) | -4.81% (inactive) |
| COc1cc(/C=N/O)cc(Br)c1OCc1cccc(Cl)c1 | 68% (active) |
| Cn1cnc([N+](=O)[O-])c1Sc1ccccc1 | 7.56% (inactive) |
| CCOC(=O)c1cc2sccc2n1Cc1ccc(C#N)cc1 | 33.7% (active) |
| CCN(CC)C(=O)CSc1nnc(-c2cccc(OC)c2)o1 | 2.38% (inactive) |
| CCOC(=O)C1(S(=O)(=O)c2ccc(Cl)cc2)CCN(Cc2ccccc2)CC1 | 4.55% (inactive) |
| COc1ccc(C(F)(F)F)cc1N/C=C\c1nnnn1-c1ccc(C)cc1 | 0.15% (inactive) |
| Cc1ccc2nc(SCc3nnc(-c4ccccc4[N+](=O)[O-])o3)c(C#N)cc2c1 | 23.2% (inactive) |
| COC(=O)Nc1c(C)n(C)n(-c2ccccc2)c1=O | 6.08% (inactive) |

| Compound | inhibition |
| --- | --- |
| COc1cccc(/C=N\Nc2nncc(-c3ccccc3)n2)c1 | 7.59% (inactive) |
| COc1ccc2nc(N3CCCC(O)C3)c(C#N)cc2c1 (configuration not stated) | 6.9% (inactive) |
| Cc1ccc(S(=O)(=O)Nc2nc3ccccc3nc2N2CCc3ccccc3C2)cc1 | 19.2% (inactive) |
| O=C(NC12CC3CC(CC(C3)C1)C2)N1CCCC(CO)C1 (configuration not stated) | 7.31% (inactive) |
| Cc1ccccc1C(=O)N1CCC(C(=O)Nc2ccc(S(=O)(=O)N(C)C(C)C)cc2)CC1 | -2.28% (inactive) |
| COc1ccc(C(=O)CN(C(=O)c2ccc(Cl)cc2)N2C(=O)c3ccccc3C2=O)cc1 | -4.1% (inactive) |
| CC1CCCC(C)N1CCCNC(=O)c1cc2c(=O)n(C)c3ccccc3c2n1C (configuration not stated) | 1.45% (inactive) |
| Cc1c(Br)c([N+](=O)[O-])nn1C(C)C(=O)Nc1nccs1 (configuration not stated) | 23.8% (inactive) |
| O=C(CCN1C(=O)c2ccccc2C1=O)Nc1ccncc1 | 13.3% (inactive) |
| CCOc1cc(-c2cc(-c3ccc(OC)cc3)nc(N)c2C#N)ccc1O | -2.55% (inactive) |
| O=C(Oc1ccc([N+](=O)[O-])cc1)c1ccc2ccccc2n1 | 41.8% (active) |
| CCCOc1ccccc1C1CC(=O)Nc2cc3c(cc21)OCO3 (configuration not stated) | 34.1% (active) |
| Cc1cc(C)c([N+](=O)[O-])cc1-c1ccc(/C=N/NC(=O)c2nonc2N)o1 | 8.91% (inactive) |
| CCn1c(SCCC(C)C)nnc1-c1c[nH]c2ccccc12 | 56.1% (active) |
| Cc1cc(OCCOc2cccc3cccnc23)c(C)cc1Cl | 7.3% (inactive) |
| COC(=O)C(NC(=O)c1ccc(OC)cc1)(Nc1ncc(S(=O)(=O)c2ccc([N+](=O)[O-])cc2)s1)C(F)(F)F (configuration not stated) | 6.12% (inactive) |
| Cc1cccc(N2CCN(C(=O)c3cnn4c(C(F)F)cc(-c5ccccc5)nc34)CC2)c1C | 61.4% (active) |
| Cc1cccc(C)c1NC(=O)CCS(=O)(=O)c1cccc2nsnc12 | 9.17% (inactive) |
| Cc1nn(C)cc1C(=O)NNC(=S)Nc1ccc(Cl)cc1 | 2.4% (inactive) |
| O=C(Nc1cccn(Cc2c(Cl)cccc2Cl)c1=O)c1ccc(Cl)cc1 | -8.03% (inactive) |
| O=C(OCC(O)C(O)COC(=O)c1ccccc1)c1ccccc1 (configuration not stated) | 5.59% (inactive) |
| O=C(COc1ccccc1)Nc1nonc1NC(=O)COc1ccccc1 | 14.2% (inactive) |
| CC(NCCO)C(=O)C12CC3CC(CC(C3)C1)C2 (configuration not stated) | -1.14% (inactive) |
